Inconclusive results are not listed. The source made the active and inactive calls. Unless noted, the call rests on the fitted dose curve; in most records, active means well fitted curve in the direction sought with a large enough effect; inconclusive means small, poorly fitted or top-dose-only effect, or another doubt; inactive means no such curve, though single readings can be large; an effect the other way counts as inactive or inconclusive.
Key:
[1] = S16 Schwann cell viability assay (CellTiter-Glo assay) (AID 624031);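 further: cellular ATP luminescence as a viability measure; nearly all actives have a fitted effect of over 70% in size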
Summary of the method: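 This viability control uses native rat S16 Schwann cells grown in DMEM plus 10% FBS. After a 24 h compound treatment at 37 °C, CellTiter-Glo luminescence reports ATP content, scaled against DMSO-treated and cell-free wells.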

AA1029 = experiment: qHTS profiling for inhibitors of Plasmodium falciparum proliferation (AID 504749); further: nearly all actives have a fitted effect of over 60% in size; settings: P. falciparum in erythrocytes, SYBR Green DNA, 72 h; series mostly up to 28.7 µM
Summary of the method: (§1)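 In a 72 h erythrocytic culture (37 C, humidified, 5% CO2) at 2.5% hematocrit and 0.3% starting parasitemia, compounds were tested; SYBR Green I in detergent lysis buffer stained parasite DNA overnight.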

AS120 = experiment: as above; settings: P. falciparum in erythrocytes, SYBR Green DNA, 72 h; series mostly up to 28.7 µM
Summary of the method: as §1

ATS189 = experiment: as above; settings: P. falciparum in erythrocytes, SYBR Green DNA, 72 h; series mostly up to 28.7 µM
Summary of the method: as §1

ATS95 = experiment: as above; settings: P. falciparum in erythrocytes, SYBR Green DNA, 72 h; series mostly up to 28.7 µM
Summary of the method: as §1

CP211 = experiment: as above; settings: P. falciparum in erythrocytes, SYBR Green DNA, 72 h; series mostly up to 28.7 µM
Summary of the method: as §1

CP215 = experiment: as above; settings: P. falciparum in erythrocytes, SYBR Green DNA, 72 h; series mostly up to 28.7 µM
Summary of the method: as §1

CP217 = experiment: as above; settings: P. falciparum in erythrocytes, SYBR Green DNA, 72 h; series mostly up to 28.7 µM
Summary of the method: as §1

CP247 = experiment: as above; settings: P. falciparum in erythrocytes, SYBR Green DNA, 72 h; series mostly up to 28.7 µM
Summary of the method: as §1

CP250 = experiment: as above; settings: P. falciparum in erythrocytes, SYBR Green DNA, 72 h; series mostly up to 12.8 µM
Summary of the method: as §1

CP252 = experiment: as above; settings: P. falciparum in erythrocytes, SYBR Green DNA, 72 h; series mostly up to 12.8 µM
Summary of the method: as §1

CP256 = experiment: as above; settings: P. falciparum in erythrocytes, SYBR Green DNA, 72 h; series mostly up to 28.7 µM
Summary of the method: as §1

CP269 = experiment: as above; settings: P. falciparum in erythrocytes, SYBR Green DNA, 72 h; series mostly up to 28.7 µM
Summary of the method: as §1

ECU = experiment: as above; settings: P. falciparum in erythrocytes, SYBR Green DNA, 72 h; series mostly up to 28.7 µM
Summary of the method: as §1

N140 = experiment: as above; settings: P. falciparum in erythrocytes, SYBR Green DNA, 72 h; series mostly up to 28.7 µM
Summary of the method: as §1

TAB109 = experiment: as above; settings: P. falciparum in erythrocytes, SYBR Green DNA, 72 h; series mostly up to 12.8 µM
Summary of the method: as §1

TAB165 = experiment: as above; settings: P. falciparum in erythrocytes, SYBR Green DNA, 72 h; series mostly up to 28.7 µM
Summary of the method: as §1

[2] = molecular target: Peroxisome proliferator-activated receptor delta (Homo sapiens) (UniProt Q03181); experiment: qHTS assay for small molecule antagonists of peroxisome proliferator-activated receptor delta signaling (AID 588535; active means well fitted inhibition curve with a large enough effect in the signal ratio, with a control signal flat, not every such curve was filed as active; the % refers to the signal ratio; further: potency means the concentration at half of the fitted maximal effect)
Sequence of Peroxisome proliferator-activated receptor delta (Homo sapiens) (Q03181 whole entry, looked up): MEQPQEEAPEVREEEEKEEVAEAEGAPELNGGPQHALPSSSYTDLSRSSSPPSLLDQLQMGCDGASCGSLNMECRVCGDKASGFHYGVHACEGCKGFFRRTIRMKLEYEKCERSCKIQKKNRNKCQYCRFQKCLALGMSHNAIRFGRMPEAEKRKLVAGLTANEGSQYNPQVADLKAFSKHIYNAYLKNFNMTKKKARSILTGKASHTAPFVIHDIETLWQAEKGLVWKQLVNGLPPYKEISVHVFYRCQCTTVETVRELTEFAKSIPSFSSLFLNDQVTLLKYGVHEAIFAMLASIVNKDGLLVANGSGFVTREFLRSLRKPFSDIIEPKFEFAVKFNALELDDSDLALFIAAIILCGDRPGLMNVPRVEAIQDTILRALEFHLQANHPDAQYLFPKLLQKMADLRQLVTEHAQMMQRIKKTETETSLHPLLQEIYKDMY
Summary of the method: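 Antagonist-mode qHTS using GeneBLAzer PPAR-delta-UAS-bla HEK293T cells; compound exposure 18 hrs at 37 C over a titration. Ratiometric CCF4 fluorescence at 460/530 nm; concentration-response points fitted to the Hill equation.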

[3] = qHTS assay for small molecule activators of the p53 signaling pathway (AID 651743; active means well fitted activation curve with a large enough effect in the signal ratio, not every such curve was filed as active; the % refers to the signal ratio; further: potency means the concentration at half of the fitted maximal effect); settings: HCT-116 p53RE-bla, beta-lactamase FRET ratio, 16 h; activation: active compounds read high
Summary of the method: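 A beta-lactamase reporter under p53 response element control, stably carried by HCT-116 cells, reported pathway activation. Test compounds were applied for 16 hours at 37 C, and fluorescence was measured 2 hours after adding the B/G FRET substrate.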

Measured: Potency

C[C@@H]1O[C@H](O[C@@H]2C=C3CC[C@H]4[C@@H](CC[C@]5(C)[C@@H](c6ccc(=O)oc6)CC[C@]45O)[C@@]3(C)CC2)[C@@H](O)[C@H](O)[C@@H]1O
inactive: [1] | AA1029 | AS120 | ATS189 | ATS95 | CP211 | CP215 | CP217 | CP247 | CP250 | CP252 | CP256 | CP269 | ECU | N140 | TAB109 | TAB165

CCN[C@]1(c2cccs2)CCCCC1=O
inactive: [1] | AA1029 | AS120 | ATS189 | ATS95 | CP211 | CP215 | CP217 | CP247 | CP250 | CP252 | CP256 | CP269 | ECU | N140 | TAB109 | TAB165

CN(C)[C@@H]1C(=O)C(C(N)=O)=C(O)[C@]2(O)C(=O)C3=C(O)c4c(O)ccc(Cl)c4[C@](C)(O)[C@H]3C[C@@H]12
inactive: [1] | AA1029 | AS120 | ATS189 | ATS95 | CP211 | CP215 | CP217 | CP247 | CP250 | CP252 | CP256 | CP269 | ECU | N140 | TAB109 | TAB165

COc1cc(N)c(Cl)cc1C(=O)N[C@@H]1CN2CCC1CC2
inactive: [1] | AA1029 | AS120 | ATS189 | ATS95 | CP211 | CP215 | CP217 | CP247 | CP250 | CP252 | CP256 | CP269 | ECU | N140 | TAB109 | TAB165

CNc1ccc(C(=O)CC(O)CCC(C)C2OC(=O)CC(O)CC(=O)CC(O)CC(O)CC(O)CC(O)CC3(O)CC(O)C(C(=O)OC)C(CC(O[C@@H]4OC(C)C(O)C(N)C4O)/C=C/C=C/C=C/C=C/C=C/C=C/C=C/C2C)O3)cc1 (stereo partly specified)
inactive: AA1029 | AS120 | ATS189 | ATS95 | CP211 | CP215 | CP217 | CP247 | CP250 | CP252 | CP256 | CP269 | ECU | N140 | TAB109 | TAB165

CC(C)CC(CN)CC(=O)O (stereo unspecified)
inactive: [1]

CC([C@H](O)c1ccccc1)N(C)C (stereo partly specified)
inactive: [1] | AA1029 | AS120 | ATS189 | ATS95 | CP211 | CP215 | CP217 | CP247 | CP250 | CP252 | CP256 | CP269 | ECU | N140 | TAB109 | TAB165

O=C1C(Cl)=C(Cl)C(=O)C(Cl)=C1Cl
active: [2] 12.6 µM | [3] 25.1 µM

COc1cc2c(cc1OC)[C@@]13CCN4CC5=CCOC6CC(=O)N2C1[C@H]6[C@@H]5C[C@@H]43 (stereo partly specified)
inactive: [1] | AA1029 | AS120 | ATS189 | ATS95 | CP211 | CP215 | CP217 | CP247 | CP250 | CP252 | CP256 | CP269 | ECU | N140 | TAB109 | TAB165
